Source: PubChem BioAssay
VP16 counter – inhibits Gal4-VP16 luciferase reporter, ROR gamma counter-screen; Drosophila S2 Gal4-VP16 UAS-luciferase, luminescence, 20 h; Potency, µM (titrated, usually from 53.6 µM), for inactives: top-dose activity, negative = inhibition, usual class: inhibitors; 3.5% of 310,000 active; AID 2546;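 also: Gal4-VP16 expression switched on by copper sulfate through the metallothionein promoter; nearly all actives have a fitted effect of over 50% in size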
RORgamma inh – blocks mouse ROR gamma transcriptional activity. P51450. Drosophila S2 Gal4-RORgamma UAS-luciferase reporter, 20 h. Potency, µM (doses to about 53.6 µM), without a hit: at the highest dose activity change, negative = inhibition, usual class: inhibitors. 5.4% of 310,000 active; also: nearly all actives have a fitted effect of over 60% in size
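Drosophila Schneider cells stably carrying a metallothionein-driven Gal4 DBD–ROR gamma fusion and a UAS-Photinus luciferase reporter were exposed to compound for 1 hr, then induced with copper sulfate (700 uM final) for 20 hr at ambient temperature before luminescence reading.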
TDP1 cell noCPT – qHTS for Inhibitors of human tyrosyl-DNA phosphodiesterase 1 (TDP1): qHTS in cells in absence of CPT; DT40 Tdp1-/- hTDP1 cells, no CPT, ATP luminescence, 48 h; 15% of 420,000 active; Potency, µM (titrated, usually from 46.2 µM), for the others: top-dose activity change, negative = growth inhibition, hits mostly inhibitors; also: nearly all actives have a fitted effect of over 55% in size
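Camptothecin absent (DMSO only). Human TDP1-complemented DT40 knockout cells, 400 cells/well, 37 °C for minimum 48 hr; ATP measured via CellTiter-Glo, 30 min dark incubation, luminescence.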
TDP1 block – blocks human tyrosyl-DNA phosphodiesterase 1; recombinant TDP1, AlphaScreen DNA substrate cleavage; Potency, µM (top dose mostly 130 µM), for inactives: top-dose activity change, negative = inhibition, actives largely listed as inhibitors; 0.28% of 350,000 active; AID 485290; also: nearly all actives have a fitted effect of over 40% in size
Target sequence (Q9NUW8 whole entry, looked up): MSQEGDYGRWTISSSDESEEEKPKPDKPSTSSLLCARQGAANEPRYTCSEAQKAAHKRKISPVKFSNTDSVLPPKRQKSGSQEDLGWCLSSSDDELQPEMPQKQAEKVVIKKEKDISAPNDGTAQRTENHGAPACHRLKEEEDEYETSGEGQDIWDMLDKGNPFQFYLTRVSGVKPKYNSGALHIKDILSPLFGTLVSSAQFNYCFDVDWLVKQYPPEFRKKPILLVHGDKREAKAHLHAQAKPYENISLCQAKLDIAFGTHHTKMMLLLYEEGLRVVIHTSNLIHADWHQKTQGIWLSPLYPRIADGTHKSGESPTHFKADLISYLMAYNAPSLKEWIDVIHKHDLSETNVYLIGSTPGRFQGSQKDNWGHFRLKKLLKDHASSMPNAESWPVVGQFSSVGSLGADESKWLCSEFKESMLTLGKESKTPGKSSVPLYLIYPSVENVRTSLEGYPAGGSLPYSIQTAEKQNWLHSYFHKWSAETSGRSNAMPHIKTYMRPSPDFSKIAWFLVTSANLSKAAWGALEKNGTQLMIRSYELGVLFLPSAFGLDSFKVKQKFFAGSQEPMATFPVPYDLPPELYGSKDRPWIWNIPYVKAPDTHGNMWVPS
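Recombinant human Tdp1 (E. coli-expressed, 1 nM final) preincubated with compounds 15 min at room temperature, then 5'-biotin/3'-phosphotyrosine-FITC DNA substrate (15 nM final) added for 5 min. AlphaScreen beads (10 ug/ml final) added 10 min; cleavage lowers signal.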
TDP1 cell CPT – growth inhibition of DT40 Tdp1-/-;hTDP1 cells with camptothecin (screen for TDP1 inhibitors). Potency, µM (highest dose often 46.2 µM), for inactives: at the highest dose activity change, negative = growth inhibition, most hits filed as inhibitors. 12% of 420,000 active. AID 686979. chicken DT40 Tdp1-/-;hTDP1 cells + 20 nM CPT, ATP luminescence, 48 h; also: nearly all actives have a fitted effect of over 55% in size
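Chicken DT40 Tdp1-/- cells stably complemented with human TDP1 were seeded at 400 cells/well in medium containing 20 nM camptothecin, exposed to pin-transferred compounds, and grown at 37 °C for at least 48 hr. Viability was read as ATP luminescence.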
* = called active by the depositor; ? = inconclusive; . = not tested or not shown; ! = not confirmed by another sample; [ ] = another dose, or the depositor's remark. In the library only some 19% were active in any assay of this set; here they are far more common. Calls follow the shape of the dose curve; as a rule, active = well fitted curve in the direction sought with a large enough effect; inconclusive = small, poorly fitted or top-dose-only effect, or another doubt; inactive = no such curve, though single readings can be large; an effect the other way counts as inactive or inconclusive. % is scaled to controls: 0 for no effect and ±100 for the full control effect; potency is read from the fitted curve at half-maximal effect.

SMILES	VP16 counter	RORgamma inh	TDP1 cell noCPT	TDP1 block	TDP1 cell CPT
COc1ccc(S(=O)(=O)c2cnc3ccccc3n2)cc1	?	11µM*	?	1%	?
COc1ccc(S(=O)(=O)N(C)C[C@H]2Oc3ccc(NC(=O)Nc4ccc5c(c4)OCO5)cc3C(=O)N([C@H](C)CO)C[C@@H]2C)cc1	.	.	?	2%	21µM*
Cc1cccc(-c2ccc3ncnc(NCc4cccs4)c3c2)c1	.	.	.	1%	.
COc1ccc(CNC(=O)CN(C)Cc2ccc(SC)cc2)cc1	6%	-3%	?	8%	?
COC(=O)n1c(=O)oc2ccc(S(=O)(=O)N3CCCCC3)cc21	-2%	?	-2%	1%	7%
Cc1ccc(NC(=O)c2sc3nc[nH]c(=O)c3c2C)cc1Cl	.	.	?	-1%	-29%
CC(=O)CCc1ccc(OCC(O)CNC2CCCc3ccccc32)cc1 (stereo not given)	-13%	15%	?	0%	?
CCC(C(=O)Nc1ccncc1)c1ccccc1 (stereo not given)	13µM*	?	16µM*	0%	?
O=C(Nc1ccc(CN2CCOCC2)cc1)c1ccc2ccccc2c1	?	2%	?	3%	?
COc1ccccc1NC(=O)/C=C/c1ccc(OC)c(S(=O)(=O)N2CCOCC2)c1	-10%	-1%	-10%	-5%	0%
COC(=O)c1ccc(NC(=O)CCc2c(C)nc3c(c(C)nn3C(C)(C)C)c2C)cc1	.	.	18µM*	5%	?
CC(O)[C@H]1CNCCN1CCc1cccc2ccccc12 (stereo not given in full)	.	.	?	.	-27%
Cc1cc(-c2nsc(=O)o2)c(S(C)(=O)=O)s1	1%	-4%	16µM*	7%	21µM*
Cc1ccccc1-c1cc(-n2ccnc2)ncn1	1%	-12%	-20%	25µM*	0%
Cn1c(=O)c2c(nc(NCc3ccccc3)n2CCCc2ccccc2)n(C)c1=O	-7%	6%	5.2µM*	5%	9.2µM*
CCn1c(NCc2cc(OC)c(OC)c(OC)c2)nc2ccccc21	2%	-1%	-87%	3%	?
Cc1nc(SCC(=O)Nc2ccccc2C(F)(F)F)c(C#N)c(C)c1CC(=O)c1ccc(Br)cc1	-7%	26%	.	3%	.
COc1cc(Cl)ccc1NC(=S)N(CCCN1CCOCC1)Cc1cn(C)c2ccccc12	?	11µM*	21µM*	8%	16µM*
CN(Cc1c(C(=O)N/N=C/c2cccc(F)c2)nnn1-c1nonc1N)C1CCCCC1	-3%	-20%	0%	4%	-12%
COc1ccc(NC(=O)c2oc3ccc4c(c3c2C)C(=O)CC(C)(C)O4)cc1OC	.	.	12µM*	8%	21µM*
Cc1ccc(Nc2nc3ccccc3o2)cc1F	15%	?	10µM*	-2%	8.2µM*
Clc1ccc(-c2nnc(-c3ccccc3)o2)c(Cl)c1	?	-22%	-24%	0%	-11%
CC(C)n1cc(/C=C2/NC(=O)N(c3cccc(Cl)c3)C2=O)c2ccccc21	-7%	?	?	-2%	26µM*
CC(C)c1ccc(C2=C(O)c3ccccc3C(=O)C2=O)cc1	?	?	?	-2%	?
CCOc1ccc(S(=O)(=O)N(CC(=O)NCCSc2ccc(C)cc2)c2ccccc2)cc1	.	.	-19%	.	-20%
Cc1ccc(-c2nn(-c3ccc(F)cc3)cc2C(=O)NCCCN2CCCC2=O)cc1	.	.	-81%	-7%[0.505 µM]	0.21µM*
Cc1ccccc1-n1c(-c2ccco2)n[nH]c1=S	?	11µM*	-4%	-1%	8%
Cc1ccc(N(Cc2ccccc2)C(=O)c2ccc(F)cc2)cc1	-5%	-1%	?	6%	21µM*
Cc1cccc(C)c1NC(=S)/N=C/N(C)C	5%[10 µM]	20µM*	?	-11%	?
